Sm TGR inh = S. mansoni TGR enzyme inhibition; Q962Y6; purified TGR, DTNB reduction, TNB absorbance 405 nm; Potency, µM (series often up to 114 µM), for the others: top-dose activity change, negative = inhibition, usual class: inhibitors; 360,000 tested, 3% active; also: potency is read from the fitted curve at half-maximal effect; % is scaled to controls: 0 for no effect and ±100 for the full control effect; nearly all actives have a fitted effect of over 60% in size
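TGR 20 nM + NADPH 100 uM (dispensed conc.), cpd preinc 15 min RT; start with NADPH (500 uM addition) then DTNB (15 mM addition). Kinetic TNB absorbance, 405 nm filter. Four-parameter Hill fit across titration.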
NS1 function inh = blocks influenza NS1 protein function; Potency, µM (titrated, usually from 46.1 µM), inactives show at the highest dose activity, positive = more growth; 270,000 tested, 0.4% active; calls by dose curve; also: potency is read from the fitted curve at half-maximal effect; actives are rising curves; nearly all actives have a fitted effect of over 50% in size
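Read-out: OD600 growth recovery of NS1-expressing budding yeast. Cells grown overnight at 30C in -URA glucose medium, washed, resuspended and diluted 1:100 in 2% galactose assay medium, pH 6.0. Same strain lacking NS1 served as positive control.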
Shiga inhibitor = blocks Shiga toxin action in Vero cells. Vero cells, Shiga toxin protein synthesis inhibition reporter. inhibition, % at 38.7 µM. 290,000 tested, 9.2% active; in the data active = inhibition mostly above about 28%, no sharp cut-off; inactive = mostly below about 43%; also: 0% is about no effect
Pf growth 96h = inhibits malaria parasite growth, 96 h; P. falciparum luciferase reporter growth, 96 h; Potency, µM (doses to about 28.7 µM), for inactives: at the top dose activity change, negative = inhibition, hits mostly inhibitors; 320,000 tested, 6.9% active; AID 504834; also: potency is read from the fitted curve at half-maximal effect; % is scaled to controls: 0 for no effect and ±100 for the full control effect
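Infected RBCs, 2% Hct / 0.05% parasitemia final; luciferase-reporter P. falciparum; cpd 96 h, 37 C, 5% CO2; luciferase detection reagent; luminescence.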
Pf growth 48h = P. falciparum growth inhibition at 48 hours (one generation) | Potency, µM (highest dose often 28.7 µM), for inactives: at the highest dose activity change, negative = inhibition, usual class: inhibitors | P. falciparum luciferase growth in erythrocytes, 48 h | 310,000 tested, 5.9% active | AID 504832; also: potency is read from the fitted curve at half-maximal effect; % is scaled to controls: 0 for no effect and ±100 for the full control effect
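Firefly luciferase activity from engineered P. falciparum reports growth; inhibitors lower the luminescent signal. Cultures contained 2% hematocrit erythrocytes at 0.1% final parasitemia.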
CHX counter = counter-screen hit for Shiga toxin inhibitors, cycloheximide; cell reporter, cycloheximide protein synthesis inhibition counterscreen; 300,000 tested, 12% active; max response, %; in the data active = max response mostly above about 13%, no sharp cut-off; inactive = mostly below about 14%; also: read at 38.3 µM for the half of the compounds with a filed dose; 0% is about no effect
* = called active by the depositor; ? = inconclusive; . = not tested or not shown; + = active, no number. Rows were chosen to be rich in hits. Some 21% of all compounds tested hit in one or more screens of this group. Unless noted, calls follow the shape of the dose curve; as a rule, active = well fitted curve in the direction sought with a large enough effect; inconclusive = small, poorly fitted or top-dose-only effect, or another doubt; inactive = no such curve, though single readings can be large; an effect the other way counts as inactive or inconclusive.

SMILES | Sm TGR inh | NS1 function inh | Shiga inhibitor | Pf growth 96h | Pf growth 48h | CHX counter
COc1cccc(OC)c1NC(=O)CN(C)S(=O)(=O)c1ccc2c(c1)OCCO2 | 1% | -10% | 4 | 7% | -1% | -9
Cc1cccc(N2CCN(S(=O)(=O)c3ccc4oc(=O)c5ncn(C)c5c4c3)CC2)c1C | 0% | . | . | . | . | .
CCCn1c(SCC(O)c2cccc(OC)c2)nc2ccccc21 (centres undefined) | 0% | . | . | . | . | .
CCOC(=O)c1nnn(CC(=O)N2N=C(c3ccccc3)CC2c2ccccc2)c1C(=O)OCC (centres undefined) | -1% | -1% | 4 | ? | 12µM* | -5
c1coc(-c2nnc3sc(-c4cccs4)nn23)c1 | 18µM* | -16% | 45 | . | -6% | 14*
Cc1ccc(C(=O)N/N=C/c2ccc(-c3cccc(C(F)(F)F)c3)o2)cn1 | 3% | 1% | 16 | -1% | -18% | -4
CC1CCc2sc(C(=O)NCC3CCCO3)cc2C1 (centres undefined) | 4% | . | . | 145% | 114% | .
CCCCN(C)C(=O)Cn1cnc2sc(C)c(S(=O)(=O)N3CCN(c4ccccc4OC)CC3)c2c1=O | 2% | -2% | -3 | 3% | 12µM* | -6
COCCNC(=O)Cn1nc(-c2ccccc2OC)ccc1=O | -3% | 3% | 2 | 66% | 10% | -4
CCNc1ccc(S(N)(=O)=O)cc1[N+](=O)[O-] | -11% | 21% | -4 | 12µM* | -12% | -3
CC(C)[C@]1(Cl)CC[C@@H]2[C@]3(C)CCC[C@@](C)(C(=O)O)[C@H]3C[C@H](Cl)[C@@]2(Cl)[C@H]1Cl | . | -3% | . | . | . | .
COC(=O)c1c(C)[nH]c(-c2csc(N)n2)c1C | 9% | . | -5 | ? | 18% | 2
O=C(OCC#CCSc1nc2ccccc2s1)c1ccco1 | 0% | -35% | 69 | 58% | 25% | 37*
Cc1cccc(NC(=O)c2ccc3nccnc3c2)n1 | 4% | -15% | 46* | -17% | 64% | 49*
Cc1ccc(C)c(S(=O)(=O)N2CCN(C(=O)CN3C(=O)C4CC=CCC4C3=O)CC2)c1 (centres undefined) | 3% | . | . | 2% | -4% | .
Cc1cc(C)cc(-c2nc(-c3ccncc3)no2)c1 | 4% | -37% | 65 | ? | . | 11*
COc1ccc(-c2cc(C(=O)Nc3c(C)n(C)n(-c4ccccc4)c3=O)c3ccccc3n2)c(OC)c1 | -8% | 0% | 6 | 15µM* | 12µM* | -2
O=C1/C(=C\c2ccc(Br)o2)Cc2ccccc21 | -24% | -8% | 53* | 22% | 48% | 73*
COc1ccc(CC(=O)N/N=C/c2ccc(-c3cccc(C(=O)O)c3)o2)cc1OC | -14% | 8% | 195* | 150% | 48% | 71*
O=C(O)C[C@H]1OCC=C2CN3CC[C@@]45C6=CC(=O)C(=O)C([N+](=O)[O-])=C6N[C@H]4[C@H]1[C@H]2C[C@@H]35 | . | -8% | . | . | . | .
CS(=O)(=O)c1nc(S(=O)(=O)c2ccc(Cl)cc2)c(N2CCN(CCO)CC2)s1 | -17% | 1% | 10 | ? | -10% | -1
OC[C@@H](O)CNc1ncnc2ccccc12 | . | -7% | . | . | . | .
Cc1ccc2nc(-c3ccc(NC(=O)C(F)(F)F)cc3)sc2c1 | -6% | . | . | . | . | .
COc1ccc(NC(=O)C23CC4CC(C2)CC(c2ccc(C)cc2)(C4)C3)cc1 | 4% | -3% | 16 | 24% | ? | -2
Cc1c(Nc2cc(N3CCCCCC3)c3nonc3c2[N+](=O)[O-])c(=O)n(-c2ccccc2)n1C | 2% | -2% | -2 | ? | ? | -1
SMILES | Sm TGR inh | NS1 function inh | Shiga inhibitor | Pf growth 96h | Pf growth 48h | CHX counter
O=C(/C=C/C=C/c1ccccc1)c1ccco1 | 10µM* | -11% | 103* | 13% | 144% | 51*
Cc1ccc(-n2c(Cc3cccn3C)nnc2SCC(=O)N2CCN(c3ccccc3)CC2)cc1 | 40µM* | ? | -20 | -16% | ? | -4
COCCn1c(SCC(=O)Nc2cccc(C(=O)OC)c2)nc2ccccc2c1=O | 2% | -22% | 8 | 49% | 13µM* | -1
Cc1ccc(-c2nc(CS(=O)(=O)CC(=O)NCc3ccc(Cl)cc3)c(C)o2)cc1 | -3% | . | . | . | . | .
COCCN(C(=O)CCC(=O)Nc1cc(C)on1)C(C(=O)NC(C)(C)C)c1ccc(OC)cc1 (centres undefined) | 2% | 9% | 3 | -6% | -1% | -4
CC(C)C[C@H]1CN=C(Nc2ccccc2)N1CCCC1CCCC1 | 11% | -40% | -2 | 12µM* | ? | -3
CCN1CCN(c2cc(C)c3cc(NC(=O)c4cc(OC)c(OC)c(OC)c4)ccc3n2)CC1 | -7% | . | . | . | . | .
CN=Cc1nc(-c2ccccc2)oc1O | ? | 4% | + | 193% | 157% | 30*
COCCn1c(SCC(=O)Nc2cc(C(C)(C)C)nn2-c2ccccc2)nc2ccccc2c1=O | 7% | 7% | 11 | 23% | -11% | 1
N#Cc1cc2c(nc1SCc1ccncc1)CCC2 | -35% | -18% | 102* | 27% | -10% | 43*
O=C(Nc1ccc(Cl)c(S(=O)(=O)N2CCCCC2)c1)c1cccnc1 | 2% | . | . | ? | 12µM* | .
COc1ccccc1C(=O)Nc1ccc2c(c1)OCCO2 | -9% | -35% | 85* | ? | 318% | 41*
CCCCCOC(=O)C(C)Sc1n[nH]c(=O)[nH]c1=O (centres undefined) | 4% | . | -19 | 30% | -2% | 7
COc1cc(/C=C(\C#N)C(=O)NCC2CCCO2)ccc1OCC(=O)O (centres undefined) | -1% | 3% | -10 | 2.3µM* | 35% | -2
COCCN(C(=O)CSc1ncc(C(F)(F)F)cc1Cl)c1c(N)n(Cc2ccccc2)c(=O)[nH]c1=O | -7% | . | -2 | 13% | -12% | -2
O=C(Nc1nnc(SCCC2OCCO2)s1)C1CC(=O)N(c2ccccc2)C1 (centres undefined) | -34% | 17% | -8 | ? | -14% | -2
COc1cccc(C2=CC(c3cc(OC)ccc3OC)n3nnnc3N2)c1 (centres undefined) | ? | -22% | -5 | ? | -12% | 15
Clc1cccc(C2CCN(Cc3nc(COc4ccccc4)no3)C2)c1 (centres undefined) | 35µM* | -4% | 13 | ? | -2% | 2
Cn1c(N)c(C(=O)CSc2ccc3c(c2)OCCO3)c(=O)n(C)c1=O | -12% | 2% | -3 | -10% | 3% | 12
N#Cc1cc2c(nc1SCC(=O)Nc1ccc(Cl)cc1)C1CCN2CC1 | 0% | 11% | 74 | 1% | 13µM* | 23*
Cc1ccc(C)c2[nH]c(=O)c(CN(Cc3ccco3)C(=O)Nc3ccccc3)cc12 | 2% | -51% | -8 | ? | 12µM* | 16
